GPT2 inh: GPT2 alanine aminotransferase inhibition. Recombinant GPT2, coupled pyruvate oxidase/HRP Amplex Red fluorescence. Potency, µM (top dose mostly 57.7 µM), actives largely listed as inhibitors. Q8TD30. hit rate 0.25% among 100,000; active = well fitted inhibition curve with a large enough effect; inconclusive = small, poorly fitted or top-dose-only effect; also: nearly all actives have a fitted effect of over 60% in size
Target sequence (Q8TD30 whole entry, looked up): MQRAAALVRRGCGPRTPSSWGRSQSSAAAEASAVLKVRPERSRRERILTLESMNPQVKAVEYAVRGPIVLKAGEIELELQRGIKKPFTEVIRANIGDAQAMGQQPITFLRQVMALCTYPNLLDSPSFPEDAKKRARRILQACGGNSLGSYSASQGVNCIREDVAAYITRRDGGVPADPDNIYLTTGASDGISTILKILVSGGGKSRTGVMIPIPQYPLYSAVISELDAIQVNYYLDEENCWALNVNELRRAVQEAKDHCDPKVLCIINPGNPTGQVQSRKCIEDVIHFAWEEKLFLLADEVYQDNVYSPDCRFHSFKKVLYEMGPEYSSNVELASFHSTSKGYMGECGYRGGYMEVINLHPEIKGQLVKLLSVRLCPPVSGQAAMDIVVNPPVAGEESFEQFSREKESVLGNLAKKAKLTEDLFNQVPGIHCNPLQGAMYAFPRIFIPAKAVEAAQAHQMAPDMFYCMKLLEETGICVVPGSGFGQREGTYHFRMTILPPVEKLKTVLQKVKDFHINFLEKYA
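GPT2 10ng/uL, a-KG 250uM, L-Ala 2mM, HEPES pH7.5 + 0.0001% Tween; 30 min RT. Then Amplex mix (PO/HRP/ThPP), 30 min RT dark, fluorescence. AOA 50uM used as positive control.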
hNpr1 antagonist: human Npr1 receptor antagonism | HEK293 hNpr1 GloSensor cGMP, ANP-stimulated luminescence | Potency, µM (highest dose often 46.3 µM), actives largely listed as inhibitors | hit rate 1.6% among 76,000; calls by dose curve; also: nearly all actives have a fitted effect of over 60% in size
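Compound pre-incubated 30 min at room temperature on GloSensor-loaded HEK293 cells stably carrying hNpr1 and the pGS-40F cGMP biosensor. Stimulation uses hNppA at 0.1 nM final; luminescence is taken at baseline and 20 min post-agonist.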
A number is an active result; ! = repeats disagree; [ ] = dose if it differs, or a comment. This excerpt belongs to a sample that is enriched for hits.

How did CO[C@@]12[C@H](COC(N)=O)C3=C(C(=O)C(C)=C(N)C3=O)N1C[C@@H]1N[C@@H]12 do in these assays?
GPT2 inh: 14µM!

What do the screens show for `Cc1csc(NC(=O)c2nc3c(o2)CCN(Cc2ccc(C#N)cc2)CC3)n1`?
GPT2 inh: inactive; hNpr1 antagonist: inconclusive

What do the screens show for `COc1ccc(NC(=O)Cn2cccc2-c2nc(-c3ccc(F)cc3)no2)cc1`?
GPT2 inh: inactive; hNpr1 antagonist: inactive

How did Cc1nn(-c2ccc(C(C)C)cc2)c(C)c1[C@@H]1C=C[C@@H](NC(=O)NC(C)C)C1 do in these assays?
GPT2 inh: inactive; hNpr1 antagonist: 32µM

What do the screens show for `COc1ccc(CN2CCc3nc(C(=O)Nc4ccc(Cl)cc4)oc3CC2)cn1`?
GPT2 inh: inactive; hNpr1 antagonist: 4µM

What do the screens show for `O=C1c2c(nc(COc3ccc4c(c3)OCO4)n2Cc2ccccc2)NCCN1Cc1cccc(Cl)c1`?
GPT2 inh: inactive; hNpr1 antagonist: inconclusive

What do the screens show for `Cc1ccc(Cn2c(C3CCN(C(=O)c4ccc(C(F)(F)F)cc4)CC3)n[nH]c2=O)cc1`?
GPT2 inh: inactive; hNpr1 antagonist: inactive

Results for CCCCCC(=O)N1c2cccc3c2[C@@H](C[C@H]1C(N)=O)CN(Cc1ccc(OC)cc1)C3=O ?
GPT2 inh: inactive

What do the screens show for `CNC(=O)c1cccc(-c2cnc3[nH]cc(CC(=O)Nc4ccccc4C)c3c2)c1`?
GPT2 inh: inactive; hNpr1 antagonist: inactive

Results for CCN(CC)C(=O)N1CCOC(c2ccc3cc(OC)ccc3c2)C1 (stereo not drawn) ?
GPT2 inh: inactive; hNpr1 antagonist: 11µM

Results for Fc1ccc(Nc2cc3c(cn2)CN(Cc2ccncc2)CCN3)cc1Cl ?
GPT2 inh: inactive; hNpr1 antagonist: 18µM

What do the screens show for `COc1ccc2cc(C3CN(C(=O)c4cccc(CO)c4)CCO3)ccc2c1` (stereo not drawn)?
GPT2 inh: inactive; hNpr1 antagonist: 10µM

How did O=C(c1ccc(C2CCCNC2)cc1)N(Cc1ccccn1)C1CCCCC1 (stereo not drawn) do in these assays?
GPT2 inh: inactive[11.5 µM]; hNpr1 antagonist: inactive

How did O=C(c1ccn[nH]1)N1CCCCC1c1nc(CCOCC2CCCC2)no1 (stereo not drawn) do in these assays?
GPT2 inh: inactive; hNpr1 antagonist: 35µM

Results for CC1(C)[C@H](Cc2cc(-c3ccc(F)cc3)on2)C[C@@H]1NCc1cccnc1 ?
GPT2 inh: inactive; hNpr1 antagonist: 11µM

How did NC(=O)CN1C(=O)CO[C@H]2CN(CCCc3ccccc3)C[C@H]21 do in these assays?
GPT2 inh: inactive; hNpr1 antagonist: inactive

What do the screens show for `CCc1cccc(OCC(=O)c2ccc3c(c2)N(CC(=O)N(C)Cc2ccccc2)C(=O)CO3)c1`?
GPT2 inh: inactive; hNpr1 antagonist: 13µM

How did COc1ccc(-c2nnc(C[C@@H]3C[C@@H](C(C)C)[C@H](CN(C)CCc4ccccn4)C=C3C)o2)cc1 do in these assays?
GPT2 inh: inconclusive; hNpr1 antagonist: inactive

How did CCCS(=O)(=O)N[C@H]1C[C@@H](c2nc(-c3ccc(OC)cc3)no2)N(C)C1 do in these assays?
GPT2 inh: inactive; hNpr1 antagonist: inactive

How did CCNC(=O)N1CCC(Cc2ccc(C(=O)Nc3cccc(F)c3)cc2)CC1 do in these assays?
GPT2 inh: inactive; hNpr1 antagonist: 11µM

How did COC(=O)c1ccc(NC(=O)c2c(C)oc3ccn(Cc4ccc(F)cc4)c(=O)c23)cc1 do in these assays?
GPT2 inh: inactive; hNpr1 antagonist: inactive

Results for COC(=O)CN1CCOC(c2ccc3cc(OC)ccc3c2)C1 (stereo not drawn) ?
GPT2 inh: inactive; hNpr1 antagonist: inactive

Results for O=C1CCC2(CCCN(c3nc4ccccc4s3)C2)CN1Cc1cccnc1 (stereo not drawn) ?
GPT2 inh: inconclusive; hNpr1 antagonist: inactive

How did O=C(Nc1ccc(F)cc1F)N1CCC(CCNC(=O)C2(c3ccccc3)CC2)CC1 do in these assays?
GPT2 inh: inactive; hNpr1 antagonist: inactive

How did O=C(c1ccc2c(c1)OC(F)(F)O2)N1CC2(Cc3ccccc3NC2=O)C1 do in these assays?
GPT2 inh: inactive

How did O=C(NCCc1ccccc1)Nc1cccc(-c2ccc(N3CCCCC3)nn2)c1 do in these assays?
GPT2 inh: inactive; hNpr1 antagonist: 8.9µM

How did COc1ccc(NC(=O)N2CCc3c(C(=O)NCc4ccncc4)cccc32)cc1 do in these assays?
GPT2 inh: inactive; hNpr1 antagonist: 11µM

What do the screens show for `CCN(CC)C(=O)C(NC(=O)c1ccc(C)cc1)C1CCN(C(=O)c2cccc(OC)c2)CC1` (stereo not drawn)?
GPT2 inh: inactive; hNpr1 antagonist: inactive

Results for N#Cc1cccc(C(=O)N2CCC(C(=O)N3CCCCCCNC(=O)CC3)CC2)c1 ?
GPT2 inh: inactive; hNpr1 antagonist: inactive

What do the screens show for `Cc1cc(N2CCC(c3[nH]ncc3Cc3ccccc3)CC2)nc(N)n1`?
GPT2 inh: inactive[11.5 µM]; hNpr1 antagonist: inactive

What do the screens show for `Clc1ccc(C2Cn3nnc(-c4noc(C5CCCC5)n4)c3CO2)cc1` (stereo not drawn)?
GPT2 inh: inactive; hNpr1 antagonist: inactive

From PubChem
